# Screens: PubChem BioAssay, National Center for Advancing Translational Sciences (NCATS)
# KB-V1 cytotox: kills drug-selected multidrug resistant KB-V1 cells. KB-V1 MDR cells viability, CellTiter-Glo, 72 h. Potency, µM (doses to about 46.1 µM), actives largely listed as cytotoxic. 400,000 compounds, 3.4% hits; note: nearly all actives have a fitted effect of over 60% in size
#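 KB-V1 MDR subline cells in DMEM (phenol-red free, 10% FBS) exposed to compounds in qHTS concentration series for 72 h at 37 degrees C. Viability read by CellTiter-Glo luminescence; concentration-effect curves fitted after normalization and correction.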
# KB-3-1 tox: KB-3-1 parental cell cytotoxicity; 400,000 compounds, 1.4% hits; Potency, µM (highest dose often 46.1 µM), usual class: cytotoxic; KB-3-1 viability, CellTiter-Glo ATP luminescence, 72 h; AID 1347075; note: nearly all actives have a fitted effect of over 60% in size
#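 Parental KB-3-1 adenocarcinoma cells in phenol-red-free DMEM with 10% FBS were pin-treated with compounds at several concentrations, incubated 72 h at 37 °C, and viability read by CellTiter-Glo luminescence; concentration-effect curves were fitted after normalization.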
# HT1080 IDH1KD tx: kills HT-1080 cells with IDH1 knockdown. HT-1080 IDH1 knockdown viability, ATP luminescence, 48 h. Potency, µM (doses to about 46.1 µM), for the others: at the top dose activity, negative = toxicity, usual class: cytotoxic. 360,000 compounds, 2% hits. AID 686971;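 note: 0% = DMSO wells and -100% = cell-free medium wells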
#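 Using the IDH1-knockdown HT-1080 line run in the same batch and compound series as the NT line, viability after 48 h at 37 °C was determined by CellTiter-Glo luminescence and expressed as % activity.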
# HT1080NT lethal: kills 2HG-producing HT-1080-NT fibrosarcoma cells. HT-1080-NT fibrosarcoma viability, CellTiter-Glo ATP luminescence, 48 h. Potency, µM (doses to about 46.1 µM), for the others: top-dose activity, negative = less viability, most hits filed as cytotoxic. 360,000 compounds, 1.6% hits;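 note: NT is the 2HG producing partner of a matched IDH1 knockdown line; 0% = DMSO-treated cells and -100% = media-only wells without cells; nearly all actives have a fitted effect of over 55% in size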
#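 HT-1080-NT; 750 cells/well; 5% FBS RPMI; 48 h compound, 37 degrees C; CellTiter-Glo luminescence; curve fitting and curve-class assignment.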
# An asterisk follows results filed as active; i = inactive; ? = inconclusive; nt = not tested or not shown; ! = a repeat was not active; [ ] = another dose, or the depositor's remark. An excerpt weighted towards active compounds, which were near 5.7% of everything screened. Calls come from the whole dose curve; as a rule, active = well fitted curve in the direction sought with a large enough effect; inconclusive = small, poorly fitted or top-dose-only effect, or another doubt; inactive = no such curve, though single readings can be large; an effect the other way counts as inactive or inconclusive. Unless noted, % is set by controls: 0 for no effect and ±100 for the full control effect; potency is the fitted concentration of half-maximal effect.
SMILES,KB-V1 cytotox,KB-3-1 tox,HT1080 IDH1KD tx,HT1080NT lethal
O=S(=O)(c1ccc(C(F)(F)F)cc1)N1CCN(c2nc(-c3ccccc3)nc3ccccc23)CC1,i,i,nt,nt
Cn1c(SC2=CS(=O)(=O)c3ccccc32)nc2ccccc21,i,i,?,18µM*
O=C1NC(=Nc2ccc(O)cc2)S/C1=C\C=C\c1ccco1,2.3µM*,3.3µM*,1.5µM*,1.3µM*
COc1cc2nc(N3CCCN(C)CC3)nc(NC3CCNCC3)c2cc1OC,nt,nt,12%,-4%
O=C(COC(=O)c1ccc(S(=O)(=O)NCc2ccco2)cc1)NC1CCCCCC1,i,i,4%,-11%
O=C(NC(=S)Nc1ccc(CN2CCOCC2)cc1)c1ccc2c(c1)OCCO2,21µM*,18µM*,?,?
CC(=O)c1cccc(NC(=S)NC(=O)c2cccc(C)c2)c1,18µM*,?,0%,2%
CCOc1ccc(C2C=C(c3cccc(OC)c3)Nc3nnnn32)cc1 (stereo unspecified),i,i,nt,nt
Cc1c([N+](=O)[O-])cnc2ccccc12,i,i,nt,nt
COc1cccc(N2CCN(C(=O)c3ccc(CS(=O)Cc4ccc(C)cc4)o3)CC2)c1 (stereo unspecified),?,i,-2%,-4%
CCc1sc(-c2cc3cccc(OC)c3oc2=O)nc1-c1ccccc1,?,i,nt,nt
COc1ccc(N=c2nc(-c3ccccc3)n(-c3ccc(C)cc3)s2)cc1,i,?,nt,nt
Cc1cccc(Cn2c(Cc3ccccc3)nc3ccccc32)c1,21µM*!,i,11%,0%
Cc1nnc(NC(=O)CSCc2cc(=O)c3cc(Cl)ccc3[nH]2)s1,?,i,nt,nt
CCOc1cc(NC(=S)Nc2cccc(OC)c2)c(OCC)cc1NC(=O)C(C)C,i,i,0%,7%
CCCOc1ccc(NC(=O)CC2C(=O)N(CC)C(=S)N2CCCN2CCN(Cc3ccccc3)CC2)cc1 (stereo unspecified),?,?,16µM*,16µM*
COC(=O)c1cn(C(=O)c2ccc(OC)cc2)c2ccccc12,i,?,4.6µM*,?
COc1ccc(C(=O)Nc2ccc(S(=O)(=O)N(Cc3ccccc3)c3ccccc3)cc2)cc1,2.3µM*,i,nt,nt
Cc1ccc(C(=O)NCc2ccc(Cl)cc2)cc1S(=O)(=O)N1CCCCC1,18µM*,?,-4%,-4%
CC(=O)Nc1ccc(Nc2nc(-c3c(C)nc4ccccn34)cs2)cc1,?,?,2.9µM*,?
CCC(Nc1ccc(-c2nc(-c3cccnc3)no2)cc1[N+](=O)[O-])c1ccccc1 (stereo unspecified),i,i,nt,nt
CCOC(=O)Oc1c(OC)cc(C(=O)O[C@@H]2C[C@@H]3CN4CCc5c([nH]c6cc(OC)ccc56)[C@H]4C[C@@H]3[C@H](C(=O)OC)[C@H]2OC)cc1OC,?,?,?,15µM*
CN(C)c1ccc(/C=C/c2ccc3ccccc3[n+]2[O-])cc1,?,i,nt,nt
Cc1[nH]c2ccccc2c1C(=O)C(C)Sc1nc2ccccc2c(=O)n1Cc1cccnc1 (stereo unspecified),i,i,nt,nt
CC/C(=C\c1oc2cc3ccccc3cc2[n+]1CC)Nc1ccccc1,21µM*,i,?,-29%
SMILES,KB-V1 cytotox,KB-3-1 tox,HT1080 IDH1KD tx,HT1080NT lethal
Cc1ccc(-c2csc(NC(=O)/C=C/c3cccs3)n2)cc1C,9.2µM*,?,-19%,-7%
CCCCCn1c(N)c(-c2nc3ccccc3s2)c2c([N+](=O)[O-])nn(CC)c(=O)c21,18µM*,i,1%,0%
COc1ccc(Cl)cc1NC(=O)CSc1nc(=O)n(Cc2ccco2)c2c1CCC2,i,i,nt,nt
COc1ccc(C2C(C#N)=C(N)Oc3cc(O)ccc32)cc1OC (stereo unspecified),i,i,-12%,-1%
COCCCN(C(C)=O)c1nc(-c2ccc(OC)cc2)cs1,7.3µM*,12µM*,-22%,-29%
O=c1cc(-c2ccccc2)nc(SCc2nc(-c3cccc(C(F)(F)F)c3)no2)[nH]1,i,i,nt,nt
O=[N+]([O-])C1C(c2ccccc2)C12c1ccccc1-c1ccccc12 (stereo unspecified),5.2µM*,?,6.5µM*,5.8µM*
COc1ccc(OC)c(N2CC(O)=C(c3nc4ccccc4s3)C2=N)c1,i,i,-17%,-11%
Nc1cc(N)cc(N)c1,i,i,nt,nt
Cc1ccc(-n2nc(C(=O)N(C)c3ccc(C)c(C)c3)c3c4ccccc4n(C)c3c2=O)cc1,i,i,nt,nt
Cc1nc2ccccc2c2c1CC(C(C)(Cl)Br)O2 (stereo unspecified),4.6µM*,?,?,?
CCOc1ccccc1N1CC(c2nc3ccccc3n2CCCOc2ccc(OC)cc2)CC1=O (stereo unspecified),?,i,nt,nt
O=C(Nc1nccs1)c1nc[nH]c1C(=O)NCc1ccccc1,i,?,0.82µM*,?
O=C(NCc1cccc(Cl)c1)c1ccc(NC(=O)N2CC3CCCN3c3ccccc32)cc1 (stereo unspecified),i,i,nt,nt
O=C(CN1C(=O)C2(SCC(=O)N2c2ccc(Cl)cc2)c2ccccc21)NCCc1ccccc1 (stereo unspecified),i,i,nt,nt
Clc1ccc2c(NCCNC3CCCCC3)ccnc2c1,?,?,21µM*,15µM*
Cc1ccc(-c2nnn(CC(=O)N(CC(=O)NC3CCCC3)c3ccc(F)c(Cl)c3)n2)o1,?,?,16µM*,?
C=CCOc1nc2c(c(=O)n(C)c(=O)n2C)n1Cc1ccccc1Cl,7.3µM*,?,?,5%[9.24 µM]
Oc1ccccc1CNc1ccc(Br)cn1,i,i,12µM*,10µM*
O=C(NCCn1cc(SCc2ccccc2Cl)c2ccccc21)c1cccs1,?,i,nt,nt
CCOC(=O)CC(NC(=O)c1cc2cc(Cl)ccc2oc1=O)c1ccc(C)cc1 (stereo unspecified),i,i,nt,nt
CCOC(=O)c1cnc(Nc2nc3ccccc3o2)nc1CSC(=S)N(CC)CC,?,1.3µM*,8%,8%
COc1cc(/C=c2\[nH]c(=O)/c(=C/c3cc(OC)c(OC)c(OC)c3)[nH]c2=O)cc(OC)c1OC,i,?,nt,nt
O=C(COc1ccccc1Cl)Nc1ccc(N2CCCC2)cc1,i,i,-3%,12%
